Here are results for 112 compounds from PubChem BioAssay AID488969 (Vanderbilt High Throughput Screening Facility, 2010).

Where “and” joins values, the source holds several entries; their conditions need not be identical. Equal values may be shown once. Over roughly 110,000 compounds, “z-score” has its median near -0.1; the highest 2% begin near 2. The sample as a whole holds a higher share of the highest values than the screen did. Calls of active or inactive are those of the source.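 Rule for the calls: active = z-score in the third read window above 3 or below -3; inactive = the rest.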

Sequence of Metabotropic glutamate receptor 8 (Rattus norvegicus) (P70579 whole entry, looked up): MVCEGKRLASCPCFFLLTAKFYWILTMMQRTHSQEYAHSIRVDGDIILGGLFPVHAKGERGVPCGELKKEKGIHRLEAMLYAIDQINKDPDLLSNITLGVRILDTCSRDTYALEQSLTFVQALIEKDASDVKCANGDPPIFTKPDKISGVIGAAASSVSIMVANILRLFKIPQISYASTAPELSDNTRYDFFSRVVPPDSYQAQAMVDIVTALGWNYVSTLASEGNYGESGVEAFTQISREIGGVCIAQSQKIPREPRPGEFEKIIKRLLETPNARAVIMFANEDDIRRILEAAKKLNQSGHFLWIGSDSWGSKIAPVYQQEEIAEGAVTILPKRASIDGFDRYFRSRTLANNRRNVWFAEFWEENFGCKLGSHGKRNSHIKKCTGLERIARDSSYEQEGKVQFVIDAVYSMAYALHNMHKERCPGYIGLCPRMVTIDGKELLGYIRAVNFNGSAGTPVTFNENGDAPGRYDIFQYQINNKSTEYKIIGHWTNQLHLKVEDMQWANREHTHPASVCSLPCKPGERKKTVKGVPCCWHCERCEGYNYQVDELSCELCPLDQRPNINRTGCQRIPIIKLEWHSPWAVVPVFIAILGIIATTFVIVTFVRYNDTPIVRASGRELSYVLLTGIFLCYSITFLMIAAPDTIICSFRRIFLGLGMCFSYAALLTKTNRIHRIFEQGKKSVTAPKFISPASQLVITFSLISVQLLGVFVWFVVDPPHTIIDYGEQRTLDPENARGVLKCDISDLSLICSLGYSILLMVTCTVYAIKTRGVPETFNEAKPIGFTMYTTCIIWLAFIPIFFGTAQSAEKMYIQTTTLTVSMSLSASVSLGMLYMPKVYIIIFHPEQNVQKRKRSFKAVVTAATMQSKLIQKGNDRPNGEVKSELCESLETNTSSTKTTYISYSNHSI

The experiment has as its target Metabotropic glutamate receptor 8 (Rattus norvegicus) (UniProt P70579). In words: rat mGluR8 modulators via GIRK flux, primary screen, cell-based, thallium flux, HTS (AID 488969). The settings on record: HEK293 rat mGluR8, GIRK (G protein-gated inwardly rectifying potassium channel) thallium flux, FluoZin2; at 10 µM; stronger effect = higher value; submaximal glutamate (EC20) added with thallium.
In the case of `O=C1CC(c2cccs2)Sc2nc3ccccc3n21` (configuration not stated), the z-score is 1.16.
With `CC(C)(C)c1ccc(S(=O)(=O)NCC(=O)N2CCN(C(=O)c3ccco3)CC2)cc1`, the z-score is -0.0781.
`CC(=O)N1CCC(=NNc2ccc(S(=O)(=O)N3CCOCC3)cc2[N+](=O)[O-])CC1`: the z-score is 0.476.
Take `CC(=O)c1c(C)nc2ccccc2c1N`: the z-score was 0.205.
`COC(=O)CSc1nnc(-c2cccnc2)n1-c1cccc(OC)c1`: the z-score was 0.978.
As for `O=C(NC(=S)Nc1ccc(NC(=O)c2ccco2)cc1)c1ccccc1`, the figure is -0.416; as for `CC(C)Cn1c(=O)c(C2=NS(=O)(=O)c3ccccc3N2)c(O)c2ccccc21`, 5.83 (active).
Consider `CCCCOC(=S)NC(=O)c1sc2ccccc2c1Cl`, for which the z-score is 17.3 (active).
`N=c1c2c(-c3ccccc3)c(-c3ccccc3)n(Cc3ccco3)c2ncn1Cc1ccccc1` had a z-score of 0.528.
Consider `Cc1ccc(S(=O)(=O)NCCCCCC(=O)N(C)C)cc1`, for which the z-score is 2.19.
Regarding `O=C(O)c1cc(NS(=O)(=O)c2ccc(N3CCCCC3)c([N+](=O)[O-])c2)cc(C(=O)O)c1`, the z-score is -0.105.
In the case of `Cc1occc1C(=O)N/N=C/C1=C(N2CCOCC2)C(=C\c2ccc(Cl)cc2Cl)/CC1` it was 0.0547.
In the case of `Cc1nn(C)cc1CNC(=O)Nc1cccc(Cl)c1` it was 0.0377.
In the case of `Fc1cc(F)c2nc(Nc3nc4c(F)cccc4s3)sc2c1`, the z-score is 9.18 (active).
As for `O=C(NC(C(=O)O)c1ccccc1)c1ccc(S(=O)(=O)N2CCOCC2)cc1` (configuration not stated), the figure is -0.0595.
The compound `O=C(c1ccc(CNc2c(NC3CCCCC3)c(=O)c2=O)cc1)N1CCc2ccccc21` gave a z-score of -0.164.
On to `Cc1ccc2cc(C3CC(c4ccco4)=NN3S(=O)(=O)c3ccccc3)c(Cl)nc2c1` (configuration not stated), for which the z-score was 0.136.
In the case of `COC(=O)/C=C1\C(=O)N(c2nc3ccc(OC)cc3s2)C(=S)N1c1ccc(F)cc1` it was 0.0125.
In the case of `COc1ccc(-c2cc(C#N)nc(N3CCNCC3)n2)cc1` it was 2.07; in that of `Nn1c(SCC(=O)N2CCN(S(=O)(=O)c3ccc(Cl)cc3)CC2)nnc1-c1cccs1`, -0.22; in that of `COc1nc(-c2ccccc2)ccc1-c1noc(-c2ccccc2)n1`, 0.293.
As for `CC(/C=C\c1cccnc1)=C/C(=O)O`, the figure is -0.175 and 6.26 (active); as for `COc1ccc(-c2nc(C#N)c(N3CCC(C(N)=O)CC3)o2)cc1`, -0.0894.
Consider `O=C(NC(=S)N1CCCc2ccccc21)c1ccc(Cl)cc1`, for which the z-score was 15.6 (active).
In the case of `Cc1cc(=O)[nH]c(SCC(=O)Nc2nc(-c3ccccc3)c(-c3ccccc3)o2)n1` it was -1.38; in that of `CCSc1nnc(-c2cc3c(s2)-c2ccccc2CC3)o1`, 0.000914.
`COc1cc(CC(=O)Nc2ccc3nc(C)sc3c2)cc(OC)c1OC` came in with a z-score of -0.158.
`CC(C)C(=O)Nc1cccc(NC(=S)NC(=O)c2ccc([N+](=O)[O-])cc2)c1` gave a z-score of -0.0455.
In the case of `COc1cc(/C=C2\SC(=S)N(CC(=O)Nc3ccccn3)C2=O)cc(OC)c1OC` it was -0.0617; in that of `C/C(Cc1ccccc1)=N\NC(=O)c1ccc(F)cc1`, 0.49.
Consider `C=CCn1c(SC2CCOC2=O)nc2sc(C)c(C)c2c1=O` (configuration not stated), for which the z-score was -0.995.
In the case of `CCCn1c(SCC(=O)NC2CCCCC2C)n[nH]c1=O` (configuration not stated) it was 0.79; in that of `Oc1ccc(Br)cc1/C=N/n1cnc2ccccc21`, 2.45; in that of `CCOc1ccc(C(=O)NCCc2ccccc2)cc1`, 0.0133.
As for `O=C(CCN1C(=O)c2ccccc2C1=O)Nc1sc2c(c1C(=O)NCC1CCCO1)CCC2` (configuration not stated), the figure is -0.294; as for `COc1ccccc1C(=O)NC(=S)NNC(=O)c1sc2ccccc2c1Cl`, 3.35 (active); as for `CC1(C)CC(=O)C2=C(C1)OC(N)=C(C#N)C21C(=O)N(CN2CCOCC2)c2ccccc21` (configuration not stated), -0.00502.
In turn, `CNC(=S)N/N=C(\C)c1ccc(-n2ccnc2)cc1` came in with a z-score of -0.579.
Regarding `COCCn1c(CN(Cc2ccccc2)Cc2ccccc2)nc2c1c(=O)n(C)c(=O)n2C`, the z-score was 3.37 (active).
With `CC(NC(=O)Cc1ccc(-c2ccccc2)cc1)c1ccccc1` (configuration not stated), the z-score is -0.225.
In the case of `CCn1c(-c2csc(-c3ccc(Cl)cc3)n2)n[nH]c1=S` it was 1.31; in that of `O=c1cc(O)nc(SCc2ccccc2)n1-c1ccc(F)cc1`, -0.305.
`S=C(Nc1cccc2ccccc12)N1CCN(c2ncccn2)CC1` had a z-score of -0.1.
As for `CCOc1ccc(S(=O)(=O)N2CCN(Cc3ccccc3)CC2)c2cccnc12`, the figure is 0.939; as for `CC1(C)C(=O)OC(c2cccn2-c2ccc([N+](=O)[O-])cc2)C(C)(C)C1=O` (configuration not stated), -0.471; as for `CN(C)c1cccc(C(=O)OCC(=O)NCC2CCCO2)c1` (configuration not stated), -0.266.
As for `O=C(Oc1cccc([N+](=O)[O-])c1)c1cc(-c2ccccc2)nc2ccccc12`, the figure is 0.17.
In the case of `O=C(Nc1nnc(-c2ccc3c(c2)CCCC3)o1)C1COc2ccccc2O1` (configuration not stated) it was 7.22 (active).
`O=C(c1cncc(Br)c1)N1CCCc2ccccc21` had a z-score of 0.0197.
In the case of `CC1(C)CC(=O)C=C(NCc2ccco2)C1` it was -0.0748.
As for `CCc1cc2c(NCc3ccco3)ncnc2s1`, the figure is -0.444.
In turn, `Cc1snc2sc(C(=O)c3ccc(Br)cc3)c(N)c12` showed a z-score of -0.378.
As for `CCn1c(=NC(=O)CSC(C)=O)sc2cc(F)ccc21`, the figure is 0.658; as for `O=C1CC(C(F)(F)C(F)(F)C(F)(F)C(F)(F)F)=Nc2ccccc2N1`, -0.248; as for `CCN1CCCC1CNC(=O)c1ccc(N2CCCC2=O)cc1` (configuration not stated), 1.38.
`CCOc1ccc(NC(=O)c2cc3cc4ccc(OC)cc4nc3o2)cc1`: the z-score is 0.334.
In the case of `CC(C)n1c(O)c(N=NC(=O)Cn2ccc(C(F)(F)F)n2)c2ccccc21` it was 1.13; in that of `Cc1cc(C)c2oc(C(=O)Nc3nnc(C(C)C)s3)cc(=O)c2c1`, -0.0364; in that of `COc1cc2nc(CN3C(=O)c4ccccc4C3=O)oc(=O)c2cc1OC`, -0.733.
Consider `CN1C(=O)c2ccc(NC(=O)c3ccc(N4CCCCC4)c([N+](=O)[O-])c3)cc2C1=O`, for which the z-score was -0.139.
As for `Cn1c(CSc2nc3ccccc3s2)n[nH]c1=S`, the figure is 1.41; as for `O=C(NCC1CCCO1)c1c(O)c2c([nH]c1=O)CCCC2` (configuration not stated), 2.44; as for `CC1(C)Cc2nc3sc4c(SCC(=O)NC(c5ccccc5)c5ccccc5)ncnc4c3cc2CO1`, 0.0674.
For the compound `Fc1ccc(NC(=S)N2CCCC2)cc1`, the z-score was -0.0754.
In the case of `CCCOC(=O)c1ccc(NC(=O)c2ccoc2C)cc1` it was 2.24; in that of `COc1ccccc1NC(=O)COc1ccc(C(F)(F)F)cc1[N+](=O)[O-]`, 4.19 (active).
In turn, `Cc1cccc(NC(=S)NNC(=O)c2ccc(Br)o2)c1` yielded a z-score of 1.14.
As for `Cc1ccc(S(=O)(=O)N2CCCCC2)cc1NC(=O)COC(=O)Cc1ccc(Cl)cc1`, the z-score is -0.0868.
For the compound `CCOC(=O)Cc1nnc(Nc2cccc(C)c2)c2ccccc12`, the z-score was -0.988.
`CCCCS(=O)CC(CS(=O)CCCC)OC(=O)c1ccccc1` (configuration not stated): the z-score was 0.895.
Take `CC(=O)/C=C\c1cn(-c2ncc(C(F)(F)F)cc2Cl)c2ccccc12`: the z-score is -0.119.
As for `CCNc1ccc(S(=O)(=O)N(C)C)cc1NCC(=O)Nc1ccc(F)c(Cl)c1`, the figure is 0.204; as for `OC(CSc1ccccc1Cl)CN1CCN(c2ccc(F)cc2)CC1` (configuration not stated), -0.618; as for `O=C(Nc1ccc(F)cc1)c1ccc(-n2ccnc2)nc1`, -0.238.
In the case of `Cc1ccc(S(=O)(=O)NCCSCc2ccccc2)cc1` it was -0.24; in that of `O=C(CSc1nc(-c2ccccc2)cc(C(F)(F)F)n1)NCCN1CCOCC1`, 2.92.
As for `CCOC(=O)CSc1nnc(CNc2cccc(Cl)c2)n1-c1ccccc1`, the figure is 2.85; as for `Cc1cccnc1NC(=S)NC(=O)c1cccs1`, 0.0645.
Consider `COc1ccc(OC)c(NC(=O)Nc2ccc(Cl)cc2)c1`, for which the z-score was 0.245.
In the case of `O=C(NCc1ccccn1)C1CCN(Cc2cnn(-c3ccccc3)c2-n2cccc2)CC1` it was -0.0285; in that of `O=C(NC(=S)N(CCCCO)C1CCCCC1)c1sc2ccccc2c1Cl`, 9.88 (active).
As for `Cc1ccc(S(=O)(=O)Cc2ccc(C(=O)NCc3ccc4c(c3)OCO4)o2)cc1`, the figure is -0.326; as for `COc1ccc(N2CCN(C(=O)CSc3nnc4n3C(C)(C)Cc3ccccc3-4)CC2)cc1`, -0.642.
`COc1ccc2nc(NC(C)=O)sc2c1` yielded a z-score of -0.0562.
As for `O=C(c1ccc(F)cc1)C1CCN(C(=S)Nc2ccccc2)CC1`, the figure is -0.612; as for `COC(=O)Cc1ccc(NC(=O)c2ccc(C(C)(C)C)cc2)cc1`, -0.0938; as for `O=C(NC(=S)Nc1ccc(N2CCOCC2)cc1)c1cccc([N+](=O)[O-])c1`, 0.169.
Consider `CC(C)(C)c1ccc(CN2C3=NCCCN3c3ccccc32)cc1`, for which the z-score was 4.19 (active).
`CCN(CC)S(=O)(=O)c1ccc(N=Nc2c(C)[nH]n(C(N)=S)c2=O)cc1` yielded a z-score of 0.608.
On to `COc1ccc(-c2nc(C)ncc2N=Nc2ccccc2)cc1`, for which the z-score is -0.33.
On to `CCC(=O)Nc1cccc(NC(=S)NC(=O)Cc2ccccc2)c1`, for which the z-score is -0.281.
`CCCCSc1nc2ccccc2n1CC(=O)O` came in with a z-score of -0.412.
Take `CC(=O)N1CCN=C1SCc1ccccc1`: the z-score is -0.898.
Regarding `COC(=O)c1ccc(C(=O)NC(=S)Nc2nc3c(s2)CC(C)CC3)cc1` (configuration not stated), the z-score was determined as 0.17.
As for `S=c1[nH]nc(C2CC2c2ccc(Cl)cc2)n1-c1ccc(Cl)cc1` (configuration not stated), the figure is 0.549; as for `FC(F)(F)c1nc2ccccc2nc1N/N=C\c1ccccc1`, 0.3.
With `O=C1CS/C(=N\C(=O)N2c3ccccc3Sc3ccccc32)N1`, the z-score was 7.66 (active).
As for `C=CCNC(=O)CC(C)C(CCCCC)C(=O)O` (configuration not stated), the z-score is -0.15.
`COc1cc(C(C)=O)ccc1COc1ccc(C(=O)OCC(=O)NC(C)(C)C)cc1OC` gave a z-score of -0.573.
Regarding `CCc1c(C)n([O-])c2c([n+]1=O)CCC2`, the z-score was 0.305.
In the case of `CCCCNC(=S)NNC(=O)c1csc(C)c1C` it was 0.0325; in that of `CN1CCN(/C=N/c2c(C#N)cnn2C)CC1`, 0.146.
Turning to `O=C(OCCN1C(=O)c2cccc3c(N4CCOCC4)ccc(c23)C1=O)c1cccc(Cl)c1`, the z-score was 2.81.
For the compound `Cc1ccc(OCC(O)Cn2c(=N)n(CCN3CCCCC3)c3ccccc32)cc1` (configuration not stated), the z-score is 4.9 (active).
`O=C1CC(C(=O)Nc2ccccc2)C2(CCCC2)O1` (configuration not stated): the z-score was -0.154.
In the case of `CCCCNC(=S)N/N=C/c1cc(C)ccc1C` it was 1.48.
For the compound `c1ccc(-c2nc(-c3ccncc3)no2)cc1`, the z-score is -0.104.
With `Cc1ccc(S(=O)(=O)N(C)C)cc1NC(=O)COC(=O)c1ccc2c(c1)OCO2`, the z-score amounted to 1.63.
As for `Cc1ccc([N+](=O)[O-])cc1NC(=S)NC(=O)CC(C)(C)C`, the figure is 0.834; as for `CCCOC(=O)c1ccc(NC(=O)Oc2ccccc2)cc1`, 0.454; as for `Cc1cccc(-n2c(C)nc3c(cnn3-c3ccc(F)cc3)c2=O)c1`, 1.02.
In turn, `O=C(Nc1cccc(O)c1)c1cc2nc(-c3ccccc3)cc(-c3ccccc3)n2n1` returned a z-score of -0.00871.
